VDR inhibitor = blocks the human vitamin D receptor; VDR-SRC2-3 peptide fluorescence polarization, 2 h; Potency, µM, without a hit: max response, negative = inhibition, usual class: inhibitors; 0.93% of 400,000 active; AID 504847; note: % is set by controls: 0 for no effect and ±100 for the full control effect
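Measured by FP: displacement of SRC2-3 coactivator peptide from VDR by library compounds, following a two-hour ambient incubation.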
GRP78 ERSR act = inducers of ER stress response in human glioma cells | 0.02% of 420,000 active | Potency, µM, for inactives: top-dose activation, most hits filed as activators | U87-MG GRP78 promoter luciferase reporter, 16 h; note: series mostly up to about 76 µM; % of control where 0% means no effect; nearly all actives have a fitted effect of over 35% in size
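ERSR induction read as luciferase luminescence (Bright-Glo, 10 min at room temperature) in stably transfected human U87-MG glioma cells exposed to compounds for 16 h, using GRP78 as sensor.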
G9a inh = blocks human histone lysine methyltransferase G9a | Q96KQ7 | G9a H3K9 monomethylation, AlphaScreen, 2 h | Potency, µM (doses to about 102 µM), for the others: top-dose activity, negative = inhibition, usual class: inhibitors | 8.8% of 350,000 active | AID 504332; note: % is set by controls: 0 for no effect and ±100 for the full control effect; nearly all actives have a fitted effect of over 75% in size
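AlphaScreen detection with an anti-monomethyl H3K9 antibody quantified product after a 2 h room-temperature reaction containing 500 nM biotinylated H3K9 peptide, 20 µM SAM and 20 nM enzyme, which had been preincubated 15 min with compound.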
Sfp inh = blocks B. subtilis Sfp PPTase activity; Q9F4F7; Biochemical Sfp PPTase activity, qHTS; Potency, µM, inactives show largest response in the series, negative = inhibition, actives largely listed as inhibitors; 3.5% of 310,000 active;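 note: the enzyme is Sfp with the accession as filed and its product quenches rhodamine fluorescence; 0% = enzyme reaction without inhibitor and -100% = no enzyme wells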
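Reaction rates are the 30-min fluorescence difference (ex 525, em 598 nm) in wells containing 15 nM Sfp, 5 uM rhodamine-CoA and 12.5 uM BHQ-2-YbbR at pH 7.6 with 10 mM MgCl2.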
12-LOX inh = ALOX12 (human) lipoxygenase inhibition | P18054 | purified 12hLO, xylenol orange hydroperoxide absorbance | Potency, µM (highest dose often 108 µM), for the others: at the highest dose activity change, negative = inhibition, most hits filed as inhibitors | 1.1% of 580,000 active | AID 1671190; note: % is set by controls: 0 for no effect and ±100 for the full control effect
Target sequence (P18054 whole entry, looked up): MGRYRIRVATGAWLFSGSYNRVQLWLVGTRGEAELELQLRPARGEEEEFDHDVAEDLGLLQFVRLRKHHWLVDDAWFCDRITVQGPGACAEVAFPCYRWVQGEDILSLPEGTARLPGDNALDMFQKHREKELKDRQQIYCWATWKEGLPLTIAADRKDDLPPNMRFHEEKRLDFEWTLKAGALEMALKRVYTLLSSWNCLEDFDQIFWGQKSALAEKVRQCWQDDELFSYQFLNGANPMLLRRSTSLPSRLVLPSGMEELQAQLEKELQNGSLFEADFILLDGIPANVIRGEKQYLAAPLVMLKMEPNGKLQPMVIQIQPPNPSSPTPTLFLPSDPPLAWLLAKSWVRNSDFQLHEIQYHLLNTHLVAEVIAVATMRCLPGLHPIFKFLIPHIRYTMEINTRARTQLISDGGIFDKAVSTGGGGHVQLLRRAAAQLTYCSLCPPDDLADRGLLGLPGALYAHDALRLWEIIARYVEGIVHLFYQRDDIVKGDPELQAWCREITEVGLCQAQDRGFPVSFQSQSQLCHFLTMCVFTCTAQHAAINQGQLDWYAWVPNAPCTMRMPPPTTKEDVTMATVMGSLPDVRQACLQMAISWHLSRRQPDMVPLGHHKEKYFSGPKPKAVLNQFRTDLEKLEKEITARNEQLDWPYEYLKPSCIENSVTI
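Purified human 12hLO at 150 nM in 25 mM Hepes, 0.01% Triton X-100, pH 7.0, preincubated 15 min at room temperature with compound. Reaction started with 40 uM arachidonic acid, 30 min at room temperature. Hydroperoxide measured by Fe-xylenol orange, 573/405 nm absorbance ratio.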
* = called active by the depositor; ? = inconclusive; · = no result given; ! = not active in a repeat; [ ] = remark or other dose. This is one part of a sample in which hits are shown more often than they occur. Calls come from the whole dose curve; as a rule, active = well fitted curve in the direction sought with a large enough effect; inconclusive = small, poorly fitted or top-dose-only effect, or another doubt; inactive = no such curve, though single readings can be large; an effect the other way counts as inactive or inconclusive. Potency is the fitted concentration of half-maximal effect.

SMILES	VDR inhibitor	GRP78 ERSR act	G9a inh	Sfp inh	12-LOX inh
C=CCn1c(C(=O)NCCCOCC)cc2cc(S(=O)(=O)N(C)C)ccc21	·	·	·	·	6%
COCCN(CCOC)Cc1cc(=O)oc2cc(C)c(Cl)cc12	·	-1%	·	·	45µM*
Cc1cc(N2CCCC2)ccc1/C=C1/C(=O)N(C)C(=S)N1C	-8%	-2%	2.5µM*	-10%	4%
COCCn1cnc2c1c(=O)n(CC(=O)Nc1ccccc1C)c(=O)n2CC(C)C	·	·	·	·	-9%
O=C(Nc1ccc2ccccc2n1)c1ccccc1Cl	-6%	-4%	-8%[2.33 µM]	-15%	13%
COc1ccc(N2CC(NC(=O)Nc3nc4c(C)cccc4s3)CC2=O)cc1 (configuration not stated)	·	·	·	·	-5%
Cc1cc(C)c(NC(=O)CNC(=O)c2nccnc2N)c(C)c1	·	·	·	·	8%
NCc1cccc(Oc2ncnc3ccccc23)c1	·	·	·	·	2%[12.5 µM]
NS(=O)(=O)c1ccc(O)c(NC(=O)c2ccc([N+](=O)[O-])o2)c1	?	18%	?	11µM*	1%
NNC(=O)c1[nH]c2ccc([N+](=O)[O-])cc2c1-c1ccccc1	79µM*	-7%	?	-2%	24%
O=C(CSc1nc2cc(Cl)ccc2s1)NC1CC1	·	·	·	·	20%
O=C1C=C(c2ccccc2)C[C@H](c2cccs2)[C@H]1n1nnc([N+](=O)[O-])n1	-10%	-5%	?	-2%	50µM*
O=C1NC2(CCCC2)C(=O)N1Cc1ncc(-c2cccc(Cl)c2)o1	·	·	·	·	19%
CC(=Nc1ccccc1C)C1=C(O)CSC1=O	3%	1%	?	-17%	-11%[57.4 µM]
CCCCCCCCc1cnc(-c2ccc(OC(F)(F)F)cc2)nc1	·	·	·	·	18%
Cc1ccc(C(=O)OC(C)C(=O)NC(=O)NC2CCCCC2)c(O)c1 (configuration not stated)	·	·	·	·	59%
COc1cccc(N/N=C/c2cccc(Br)c2O)c1	-8%	9%	2.2µM*	2%	?
Cc1oc(-c2cccs2)nc1CC(=O)N1CCOC(C)C1 (configuration not stated)	·	·	·	·	-6%
c1ccc(-c2nc(-c3cccnc3)n[nH]2)cc1	·	·	21%[59 µM]	14%	26%
O=C(O)c1cnc(/C=C/c2csc(-c3ccccn3)n2)s1	·	·	·	·	-16%
O=C(/C=C/c1ccccc1)c1cc(Br)ccc(=O)c1O	22µM*	-14%	13µM*	16µM*	?
CSc1nsc(SCC(=O)Nc2ccccc2C(=O)O)n1	10%	5%	7.9µM*	-45%	?
CCN(CC(=O)NCc1ccc(F)cc1)C(=O)CN1CCN(c2ccc(OC)cc2)CC1	-11%	-1%	7.9µM*	?	-21%
CCOC(=O)c1c(CC(C)C)csc1/N=C/C1C(=O)CCCC1=O	25%	-17%	50µM*	?	0%
O=C(c1cnn2c1NC(c1ccc(Br)cc1)CC2C(F)(F)F)N1CCN(C23CC4CC(CC(C4)C2)C3)CC1 (configuration not stated)	13%	-3%	28µM*	11%	?
SMILES	VDR inhibitor	GRP78 ERSR act	G9a inh	Sfp inh	12-LOX inh
Cc1cccc(NC(=O)CSc2nnc(CNC(=O)c3ccco3)o2)c1	-7%	4%	11µM*	3%	-20%
Cc1ncsc1C(=O)/C=C/c1cccs1	·	·	·	·	30%
COc1ccccc1CNC[C@H]1Cn2c(-c3cccc(Cl)c3)cnc2CO1	·	·	·	·	3%[176 µM]
CCCNC(=O)N1CCC2(CC1)NCCc1c2[nH]c2ccccc12	·	·	·	·	23%
CCCC[C@H](CC)CN=C(N)NC(N)=NCCCCCCN=C(N)NC(N)=NC[C@@H](CC)CCCC	36%	-11%	?	8.9µM*	·
COc1cc2c(cc1OC)C(c1cc(Br)ccc1O)N(C(C)=O)CC2 (configuration not stated)	-10%	-4%	·	·	126%
COc1ccc(-c2cc3ccc(OS(C)(=O)=O)cc3oc2=O)cc1OC	·	·	·	·	11%
O=C(O)c1cccnc1Sc1ccccc1F	·	·	·	·	4%
COc1ccc(CCNCc2csc3nc4ccccc4n23)cc1OC	5%	-5%	50µM*	5%	?
COCCN1C(=O)c2ccccc2C(C(=O)Nc2nc3ccccc3s2)C12CCCCC2 (configuration not stated)	·	·	·	·	-16%
Cc1ccccc1C(=O)OCC1CCC[N+]2(C)CCCCC12 (configuration not stated)	·	·	·	·	28µM*
COc1ccc2oc(-c3ccc(NC(=O)c4ccccc4C)cc3)nc2c1	·	·	·	·	5%
CN(C)CCCNCC(=O)Nc1ccccc1N1CCOCC1	-13%	-3%	?	79µM*	?
CCCCCCC(=O)N/N=C/c1ccc(C(C)C)cc1	·	·	·	·	31%
N#Cc1ccc(NC(=O)CCCc2cccs2)cc1	·	·	·	·	40%
COCCNC(=O)NC(=O)COC(=O)c1ccc(COc2ccc3c(C)cc(=O)oc3c2)cc1	·	·	·	·	-19%
N#Cc1ccccc1Sc1ccccc1C(=O)OCC(=O)Nc1ccccc1	·	·	·	·	-6%
CSC1=N/C(=C\c2ccc(Cl)cc2)C(=O)N1N(C)C	-1%	-2%	15%	-7%	0%
O=C(c1ccc2c(=O)n(-c3cccc(Cl)c3)cnc2c1)N1CCSCC1	·	·	·	·	6%
CNC(=O)C1(C)CN(Cc2ccccc2)Cc2ccc(Nc3ccccc3)nc21 (configuration not stated)	·	·	·	·	0%[176 µM]
c1cncc(-c2[nH]ncc2CNCc2cccs2)c1	·	·	·	·	7.1µM*
CCC(=O)Nc1ccc(NCc2ccc(-c3ccccc3)cc2)cc1	11%	-2%	25µM*	-5%	59%
CCCOCC1CC(CCc2nc(=S)[nH][nH]2)C(=O)O1 (configuration not stated)	?	-3%	1.8µM*	56µM*	?
O=C(O)Cc1ccc(S(=O)(=O)Cc2ccccc2)cc1	·	·	·	·	1µM*
c1ccc(-c2ccccc2OCCOCCN2CCNCC2)cc1	-11%	0%	·	20µM*	-15%
SMILES	VDR inhibitor	GRP78 ERSR act	G9a inh	Sfp inh	12-LOX inh
CCCCCc1ccc(OCCC[n+]2ccccc2)c(CCCCC)c1	4%	-14%	·	16µM*	?
Cc1cccc(OCC(=O)Nc2cc(NC(=O)COc3cccc(C)c3C)cc(C(=O)O)c2)c1C	-27%	3%	50µM*	5%	2%
O=C(O)CCCCCN1C(=O)C(O)=C(C(=O)/C=C/c2ccccc2)C1c1cccc([N+](=O)[O-])c1 (configuration not stated)	-13%	-5%	45µM*	18%	?
O=C(NNc1ccc(F)cc1F)C1CCC1	-15%	-2%	18µM*	19%	0%
COc1cc(/C=C2/C(=O)CNC2=O)ccc1O	0%	-1%	45µM*	?	-27%
CC(Sc1nc(-c2cccs2)nc2ccccc12)C(=O)NCc1ccco1 (configuration not stated)	·	·	·	·	-11%
O=C1N(Cc2cccnc2)C(=O)C2(CCN(Cc3cc(F)ccc3F)CC2)N1CCc1ccccc1	·	·	·	·	13%

From PubChem
